The results in this text go back to PubChem BioAssay (EPA / NIEHS).

“And” between values parts separate entries of the source, which are not always exact repeats. Equal values may be shown once. The source made the active and inactive calls. How the source made its calls: active means hit-call score of the fitted dose curve at least 0.9, where 1 is the maximum; inactive means score below 0.9.

A short description of the test: BSK_BE3C_SRB: Viability Assessment in the BioMAP Diversity Plus: BE3C Assay (AID 2283028).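 On AC50: fitted both ways so AC50 may mark signal gain or loss versus DMSO.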 The note with it: primary human bronchial epithelial cells. As to the method: BSK_BE3C is a cell-based, multiplexed-readout assay that uses bronchial epithelial cell, a human lung primary cell, with measurements taken at 24 hours after chemical dosing in a 96-well plate.BSK_BE3C_SRB is an assay component measured in the BSK_BE3C assay. It measures 0.1% sulforhodamine related to cell death using Sulforhodamine staining technology.Data from the assay component BSK_BE3C_SRB was analyzed into 1 assay endpoint. This assay endpoint, BSK_BE3C_SRB, was analyzed with bidirectional fitting relative to DMSO as the negative control and baseline of activity. Using a type of viability reporter, gain or loss-of-signal activity can be used to understand changes in the signaling. Furthermore, this assay endpoint can be referred to as a primary readout, because this assay has produced multiple assay endpoints where this one serves a signaling function. To generalize the intended target to other relatable targets, this assay endpoint is annotated to the cell morphology intended target family, where the subfamily is cell conformation.
The levels of cell surface (or secreted, indicated by the prefix "s") biomarker endpoints were measured by ELISA. Overt cytotoxicity to cells in confluent adherent cultures (all systems other than the BT system) was assessed by measuring total protein levels using sulforhodamine B (SRB) staining in parallel cultures at the time of biomarker measurements, indicated as SRB endpoints. For proliferation assays for adherent cell types, individual cell types are cultured at sub-confluence and relative cell numbers quantified by SRB staining at time points optimized for each system (48 h: 3C and CASM3C systems; 72 h: BT and HDF3CGF systems; 96 h: SAg system). SRB was performed by staining cells with 0.1% SRB after fixation with 10% TCA and reading wells at 560 nm.Viability and proliferation of PBMC (T cells) was quantified by Alamar Blue reduction for the SAg and BT systems. For PBMC viability (referred to as PBMC Cytotoxicity within the assay endpoint names), cells were plated (75,000/well in a 96-well plate) and then chemical samples added for 1 h before addition of activators, SEB and TSST-1 (20 ng/mL final concentration each). Cells were incubated for 90 h. Then, Alamar Blue (20 uL/well) (Invitrogen, Cat DAL1100) was added for 6 h, and the plates were read with a fluorescence microplate reader at 546/580 nm (excitation/emission). For PBMC proliferation, cells were plated and activated as above but incubated for only 16 h prior to addition of Alamar Blue. Plates were read after 6 h.
As a reminder, the AC50 is the concentration at which the activity in the assay is half-maximal. Take `Oc1c(Cl)c(Cl)c(Cl)c(Cl)c1Cl`: the AC50 was 4.33 µM (active) and 28.2 µM (active). On to `Cc1cc(O)ccc1Cl`, for which the result was inactive.

For `C=CC(N)=O`, the result was inactive. With `O=S(=O)(O)C(F)(F)C(F)(F)C(F)(F)C(F)(F)F`, the result was inactive.

Consider `Oc1ccc(Cl)cc1Cl`, for which the outcome was inactive. For `ClC1=C(Cl)[C@]2(Cl)[C@@H]3[C@@H](Cl)[C@H]4O[C@H]4[C@@H]3C1(Cl)C2(Cl)Cl`, the result was inactive. On to `Cc1cc2c3c(c1)C(c1ccccc1)=N[C@@H](NC(=O)c1ccncc1)C(=O)N3CC2`, for which the outcome was inactive.

With `CCC(=O)O[C@H]1CC[C@H]2[C@@H]3CCC4=CC(=O)CC[C@]4(C)[C@H]3CC[C@]12C`, the result was inactive.

Consider `Cc1cc(-c2ccc(N)c(C)c2)ccc1N`, for which the outcome was inactive. For the compound `CCCN(CCC)N=O`, the outcome was inactive. As to `CO/C=C(/C(=O)OC)c1ccccc1COc1cccc(C(F)(F)F)n1`, the outcome was inactive. The same measure, in the same setting: in the case of `Clc1ccc(Cl)cc1` it was “inactive”; in that of `C[C@]12CCC(=O)C=C1CC[C@@H]1[C@@H]2CC[C@]2(C)C(=O)CC[C@@H]12`, “inactive”. On the same count and under the same terms, in the case of `CCC(C)(CC)c1cc(NC(=O)c2c(OC)cccc2OC)on1` it was “inactive”; in that of `ClC1=C(Cl)[C@]2(Cl)[C@@H]3[C@@H]4C[C@@H]([C@H]5O[C@@H]45)[C@@H]3[C@@]1(Cl)C2(Cl)Cl`, “inactive”; in that of `Cc1ccccc1O`, “inactive”. Same read-out and setting: with `O=S(=O)(O)C(F)(F)C(F)(F)C(F)(F)C(F)(F)C(F)(F)C(F)(F)F` the entry was “inactive”; with `O=C(N[C@H]1CN2CCC1CC2)c1cc2ccoc2cn1`, “inactive”; with `CCCCCCOC(=O)c1ccccc1C(=O)OCCCCCC`, “inactive”. For the compound `CCOP(=S)(OCC)SCSC(C)(C)C`, the outcome was inactive.

Take `Cc1ccccc1CO[C@@H]1C[C@@]2(C(C)C)CC[C@]1(C)O2`: the outcome was inactive.

As to `Oc1ccc(C(c2ccc(O)cc2)(C(F)(F)F)C(F)(F)F)cc1`, the AC50 was 37.2 µM (active).

In the case of `CCOC(=O)C(O)(c1ccc(Cl)cc1)c1ccc(Cl)cc1`, the outcome was inactive. `CC1=C2C[C@H]3[C@@H](CC=C4C[C@@H](O)CC[C@@]43C)[C@@H]2CC[C@]12O[C@@H]1C[C@H](C)CN[C@H]1[C@H]2C`: the result was inactive. Regarding `C[C@]12CCC(=O)C=C1CC[C@@H]1[C@@H]2CC[C@@]2(C)[C@H]1CC[C@]2(C)O`, the outcome was inactive. Regarding `NS(=O)(=O)C(F)(F)C(F)(F)C(F)(F)C(F)(F)C(F)(F)C(F)(F)C(F)(F)C(F)(F)F`, the AC50 was 25.8 µM (active) and 51.3 µM (active). Regarding `CCCCCCCCCC[N+](C)(C)CCCCCCCCCC`, the AC50 was 5.15 µM (active). As to `c1cc2ccc3cccc4ccc(c1)c2c34`, the result was inactive. Still for that read-out and setting: with `O=C(NC(=O)c1cc(F)c(F)cc1Cl)Nc1cc(F)ccc1N1CCC(C(=O)O)CC1` the entry was “inactive”; with `CC(c1ccc(O)cc1)(c1ccc(O)cc1)c1ccc(O)cc1`, “inactive”. Consider `CCC(C)(c1ccc(O)cc1)c1ccc(O)cc1`, for which the outcome was inactive. Consider `Cc1cccc([N+](=O)[O-])c1`, for which the result was inactive.

Consider `CCCCCCCCOC(=O)c1ccccc1C(=O)OCCCCCCCC`, for which the result was inactive.

As for `COc1ccc(O)c(C(C)(C)C)c1`, the result was inactive. `ClC(Cl)=C(c1ccc(Cl)cc1)c1ccc(Cl)cc1`: the result was inactive. Turning to `Clc1ccc(C(Cl)(Cl)Cl)cc1`, the outcome was inactive.

Turning to `O=NN(c1ccccc1)c1ccccc1`, the result was inactive. Consider `CC(C)(c1ccccc1)c1ccc(O)cc1`, for which the AC50 is 32.3 µM (active). Consider `Sc1ccccc1`, for which the outcome was inactive.

In the case of `Nn1cnnc1`, the result was inactive.
